Test [1] addresses Cellular tumor antigen p53 (Homo sapiens) (UniProt P04637). The experiment in a line: TOX21_p53_BLA_p2_ratio: Tox21 HCT-116 p53 Agonism Beta-lactamase Assay, Ratio, Phase 2 (AID 2283592). The essentials:
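Read-out is the blue/green (460/530 nm, 405 nm excitation) ratio after 2 h CCF4-AM loading, fitted as gain versus DMSO. Compounds, pinned at 217-fold dilution from DMSO stocks, stayed 16 h on HCT-116 beta-lactamase reporter cells seeded 5 h earlier.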

A short description of test [2]: TOX21_p53_BLA_p3_viability: Viability Assessment in the Tox21 HCT-116 p53 Agonism Beta-lactamase Assay, Phase 3 (AID 2283593).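 Note: cells exposed to compound for 16 h before reading.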 The essentials:
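HCT116 cells, 4000/well, dosed 5 h after plating by pin transfer (217-fold dilution from DMSO stock) and incubated 16 h at 37C, 5% CO2. Viability read as ATP luminescence with CellTiter-Glo after 30 min at room temperature.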

Test [3] has as its target Cellular tumor antigen p53 (Homo sapiens) (UniProt P04637). The experiment in a line: TOX21_p53_BLA_p3_ratio: Tox21 HCT-116 p53 Agonism Beta-lactamase Assay, Ratio, Phase 3 (AID 2283596). The essentials:
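Cells were seeded at 4000/well, rested 5 h at 37C, then dosed with DMSO compound solutions (217-fold dilution) for 16 h. CCF4-AM substrate was loaded for 2 h at room temperature, and the 460/530 nm emission ratio was fitted for gain of signal versus DMSO.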

Test [4] is described as follows: TOX21_p53_BLA_p4_viability: Viability Assessment in the Tox21 HCT-116 p53 Agonism Beta-lactamase Assay, Phase 4 (AID 2283597).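 Note: hits lower the luminescence signal meaning cytotoxicity.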 The method, boiled down: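 Cytotoxicity as reduced cellular ATP (CellTiter-Glo luminescence, 30 min room temperature), measured in the same wells following the CCF4 FRET p53 reading. Human HCT-116 cells received compounds in DMSO (217-fold dilution) for 16 h.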

The target of test [5] is Cellular tumor antigen p53 (Homo sapiens) (UniProt P04637). The experiment in a line: TOX21_p53_BLA_p5_ratio: Tox21 HCT-116 p53 Agonism Beta-lactamase Assay, Ratio, Phase 5 (AID 2283599). The method, boiled down: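 HCT-116 p53-bla cells (4000/well) plated 5 h, dosed with compound (217-fold DMSO dilution) for 16 h at 37 C; CCF4-AM substrate 2 h at room temperature. Activity is the 460/530 nm emission ratio (405 nm excitation), fitted in gain-of-signal direction versus DMSO.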
Chain of Cellular tumor antigen p53 (Homo sapiens) (P04637 whole entry, looked up): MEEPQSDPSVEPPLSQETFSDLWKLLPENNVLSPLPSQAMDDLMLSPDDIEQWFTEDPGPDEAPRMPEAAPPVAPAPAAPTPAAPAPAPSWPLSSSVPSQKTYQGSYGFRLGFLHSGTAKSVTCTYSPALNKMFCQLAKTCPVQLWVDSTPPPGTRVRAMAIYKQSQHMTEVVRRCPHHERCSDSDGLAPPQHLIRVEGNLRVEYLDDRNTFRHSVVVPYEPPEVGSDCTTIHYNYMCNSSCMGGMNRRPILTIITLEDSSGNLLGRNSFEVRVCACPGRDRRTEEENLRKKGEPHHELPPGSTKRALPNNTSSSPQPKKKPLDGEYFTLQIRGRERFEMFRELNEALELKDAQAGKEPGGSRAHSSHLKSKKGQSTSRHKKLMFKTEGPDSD

Test [6] in a line: TOX21_p53_BLA_p5_viability: Viability Assessment in the Tox21 HCT-116 p53 Agonism Beta-lactamase Assay, Phase 5 (AID 2283600). The method, boiled down: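 Viability came from CellTiter-Glo ATP luminescence, read after 30 min at room temperature. Before this, HCT-116 p53-bla cells (4000/well) had 16 hours of compound exposure at 37C, with DMSO stocks diluted 217-fold on transfer.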

In test [7] the target is Cellular tumor antigen p53 (Homo sapiens) (UniProt P04637). The experiment in a line: TOX21_p53_BLA_p4_ratio: Tox21 HCT-116 p53 Agonism Beta-lactamase Assay, Ratio, Phase 4 (AID 2283601). The essentials:
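HCT-116 p53 beta-lactamase reporter cells (4000/well) preincubated 5 h, then compound (217-fold dilution of DMSO stock) for 16 h at 37C. CCF4-AM substrate added 2 h at room temperature; 460/530 nm emission ratio fitted upward versus DMSO.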

Inconclusive results are not listed. Some compounds were tested as several samples or in several runs, with calls that do not always agree. Active and inactive are the calls of the source. Rule for the calls: active = hit-call score of the fitted dose curve at least 0.9, where 1 is the maximum; inconclusive = response in the unintended direction; inactive = score below 0.9.

A word on the AC50: it is the midpoint of the concentration-response curve, whichever way the signal moves.

With `COC1[C@@H](O[C@@H]2O[C@H](C)[C@@H](O[C@H]3C[C@@](C)(O)[C@H](OC(=O)CC(C)C)[C@H](C)O3)[C@H](N(C)C)[C@H]2O)[C@@H](CC=O)C[C@@H](C)[C@@H](O)/C=C/C=C/C[C@@H](C)OC(=O)C[C@H]1OC(C)=O` (stereo not given in full), the result in test [1], in test [2], in test [3] and in test [4] was inactive.

As to `O=C(O)Cc1ccccc1Oc1ccc(Cl)cc1Cl`, the result in test [1], in test [2], in test [3], in test [4], in test [5] and in test [6] was inactive. For the same compound, the outcome in test [7] was inactive.

Regarding `NC(=O)c1cccc([N+](=O)[O-])c1`, the outcome in test [1], in test [2], in test [3], in test [4], in test [5] and in test [6] was inactive.

For `CCC1OC(=O)C[C@@H](O)[C@H](C)[C@@H](O[C@@H]2O[C@H](C)C[C@H](N(C)C)[C@H]2O)[C@@H](CC=O)C[C@@H](C)C(=O)/C=C/[C@]2(C)OC2C1C` (stereo not given in full), the outcome in test [1], in test [2], in test [3], in test [4], in test [5] and in test [7] was inactive. Moreover, the AC50 in test [5] is 35 µM (active); in test [7], 27.1 µM (active).

Regarding `Cc1ccc(C(=O)C(C)CN2CCCCC2)cc1` (stereo not given), the result in test [1], in test [2], in test [3], in test [4], in test [5] and in test [6] was inactive. The result in test [7] was inactive.

Consider `COC(=O)[C@@H]1[C@H]2C[C@H]3c4[nH]c5ccccc5c4CCN3C[C@@H]2CC[C@@H]1O`, for which the result in test [1], in test [2], in test [3], in test [4], in test [5] and in test [6] was inactive. Also, in test [7], the result was inactive.

Consider `CC(C)COC(=O)c1ccc(O)cc1`, for which the result in test [1], in test [2], in test [3], in test [4], in test [5] and in test [6] was inactive. Moreover, in test [7], the result was inactive.

As to `c1ccc(-n2cnnn2)cc1`, the outcome in test [1], in test [2], in test [3], in test [4], in test [5] and in test [6] was inactive. In addition, the outcome in test [7] was inactive.

`Oc1ccc(Cc2ccccc2)cc1`: in test [1], the AC50 was 66.5 µM (active). Besides, the call in test [2], in test [3], in test [4], in test [5], in test [6] and in test [7] was inactive.

As to `CC(=O)Nc1ccc(S(=O)(=O)Nc2ccc([N+](=O)[O-])cc2)cc1`, the result in test [1], in test [2], in test [3], in test [4] and in test [5] was inactive.

Take `CCCCOc1cc(C(=O)OCCN(CC)CC)ccc1N`: the result in test [1], in test [2], in test [3] and in test [4] was inactive.

As to `CC1=C(C=O)C(C)(C)CC=C1`, the result in test [1], in test [2], in test [3], in test [4] and in test [5] was inactive.

Consider `CCCCCCCCCCCCCCN(C)C`, for which the outcome in test [1], in test [2], in test [3], in test [4] and in test [5] was inactive.

Consider `CCOc1ccccc1C(N)=O`, for which the result in test [1], in test [2], in test [3], in test [4], in test [5] and in test [6] was inactive. In test [7], the outcome was inactive.

Consider `COC(=O)C1=C(C)NC(C)=C(C(=O)OC(C)(C)CN(C)CCC(c2ccccc2)c2ccccc2)C1c1cccc([N+](=O)[O-])c1` (stereo not given), for which the outcome in test [1], in test [2], in test [3], in test [4], in test [5] and in test [6] was inactive. Also, in test [7], the result was inactive.

Turning to `C[C@H](O)[C@H](O)[C@H]1CNc2nc(N)[nH]c(=O)c2N1`, the outcome in test [1], in test [2], in test [3], in test [4], in test [5] and in test [6] was inactive. Moreover, the result in test [7] was inactive.

Take `Cc1cc2c(cc1S(N)(=O)=O)S(=O)(=O)CCC2`: the result in test [1], in test [2], in test [3], in test [4], in test [5] and in test [6] was inactive. In addition, the result in test [7] was inactive.

As to `CC(N)C12CC3CC(CC(C3)C1)C2` (stereo not given), the result in test [1], in test [2], in test [3], in test [4], in test [5] and in test [6] was inactive. Moreover, the outcome in test [7] was inactive.

On to `CO/N=C(\C(=O)N[C@@H]1C(=O)N2C(C(=O)O)=C(COC(C)=O)CS[C@H]12)c1csc(N)n1` (stereo in doubt), for which the result in test [1], in test [2], in test [3], in test [4], in test [5] and in test [6] was inactive. For the same compound, the result in test [7] was inactive.

As for `Nc1ccc(C(=O)Oc2ccccc2)c(O)c1`, the result in test [1], in test [2], in test [3], in test [4], in test [5] and in test [6] was inactive. Also, in test [7], the outcome was inactive.

With `CCOC(=O)c1c(N)sc2c1CCN(Cc1ccccc1)C2`, the result in test [1], in test [2], in test [3], in test [4], in test [5] and in test [6] was inactive. Besides, in test [7], the outcome was inactive.

For `COc1cc2c(cc1N)oc1ccccc12`, the outcome in test [1], in test [2], in test [3], in test [4], in test [5] and in test [6] was inactive. In addition, in test [7], the AC50 was 66.1 µM (active).

For the compound `O=C1c2ccccc2C(=O)C1(O)O`, the AC50 in test [1] was 31.8 µM (active); in test [2], 63.8 µM (active); in test [3] it was 22.8 µM (active); in test [4] it was 60.2 µM (active); in test [5], 29 µM (active); in test [7], 36.3 µM (active). Also, in test [6], the result was inactive.

Take `Cc1cccn2c(=O)c(-c3nnn[nH]3)cnc12`: the result in test [1], in test [2], in test [3], in test [4], in test [5] and in test [6] was inactive. The result in test [7] was inactive.

As for `COc1cccc(N(C)C(=S)Oc2ccc3c(c2)CCCC3)n1`, the outcome in test [1], in test [2], in test [3], in test [4], in test [5] and in test [6] was inactive. Further, in test [7], the outcome was inactive.

As to `CCCC(=O)N1CCCN(c2nc(N)c3cc(OC)c(OC)cc3n2)CC1`, the outcome in test [1], in test [2], in test [3], in test [4], in test [5] and in test [6] was inactive. The outcome in test [7] was inactive.

The record behind these values is PubChem BioAssay (EPA / NIEHS).
